Compound activity (PubChem BioAssay)
RE007 growth inh: less growth of the S. pombe RE007 Vpr strain; S. pombe RE007 Vpr strain, BacTiter-Glo ATP luminescence, 24 h; Potency, µM (doses to about 92.2 µM), for inactives: at the highest dose activity change, negative = less growth, most hits filed as inhibitors; 360,000 tested, 0.21% active; AID 651644; active means well fitted falling curve with a large enough effect; inconclusive means small, poorly fitted or top-dose-only effect; inactive means no such curve, though single readings can be large or run the other way; further: on the % scale 0 is the no-effect control and ±100 the full control effect; nearly all actives have a fitted effect of over 50% in size
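Fission yeast RE007 carrying one integrated HIV-1 vpr copy, seeded at OD 0.01 in PMG+AL medium with 23 nL pinned compound. Grown 24 h at 30 degrees; viability read by BacTiter-Glo luminescence after 5 min.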
SARS PLP yeast: inhibitors of SARS-CoV papain-like protease in yeast. S. cerevisiae expressing SARS-CoV PLpro, growth rescue. 330,000 tested, 0.19% active. Potency, µM (doses to about 32.9 µM), for the others: at the highest dose activity, positive = growth rescue, hits mostly activators; further: 0% is about no effect; nearly all actives have a fitted effect of over 55% in size
NS1 inh: blocks influenza NS1 protein function; Potency, µM (doses to about 46.1 µM), for the others: top-dose activity, positive = more growth; 270,000 tested, 0.4% active; AID 2326; further: actives are rising curves; nearly all actives have a fitted effect of over 50% in size
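OD600 was taken as the measure of yeast growth restored by compound in an NS1-expressing S. cerevisiae strain. Cells had been washed out of glucose medium and diluted 1:100 into galactose -URA medium, pH 6.0.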
Pf growth 48h: inhibits P. falciparum growth in the first generation, 48 h; 310,000 tested, 5.9% active; Potency, µM (top dose mostly 28.7 µM), for the others: top-dose activity change, negative = inhibition, hits mostly inhibitors; P. falciparum luciferase growth in erythrocytes, 48 h; AID 504832; active means well fitted inhibition curve with a large enough effect; inconclusive means small, poorly fitted or top-dose-only effect, or another doubt; inactive means no such curve, though single readings can be large or run the other way; further: on the % scale 0 is the no-effect control and ±100 the full control effect
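Compounds are pin-transferred into medium, infected erythrocytes (2% hematocrit, 0.1% parasitemia final) are added, and plates sit one parasite generation at 37 C in 5% CO2. Detection reagent is then added and luminescence measured.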
Pf growth 96h: P. falciparum growth inhibition at 96 hours | P. falciparum luciferase reporter growth, 96 h | Potency, µM (top dose mostly 28.7 µM), for inactives: at the highest dose activity change, negative = inhibition, usual class: inhibitors | 320,000 tested, 6.9% active; active means well fitted inhibition curve with a large enough effect; inconclusive means small, poorly fitted or top-dose-only effect, or another doubt; inactive means no such curve, though single readings can be large or run the other way; further: on the % scale 0 is the no-effect control and ±100 the full control effect
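Plates of compound plus infected erythrocytes (2% hematocrit, 0.05% parasitemia final) incubate 96 hours, 37 C, 5% CO2. Detection reagent added; reduced luminescence from the parasites' luciferase reporter flags inhibition.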
* = called active by the depositor; i = inactive; ? = inconclusive; . = not tested or not shown. Shown are actives, neighbours in structure and some others; about 9.5% of the full set was active somewhere. Unless noted, the call rests on the fitted dose curve. Potency means the concentration at half of the fitted maximal effect.

SMILES | RE007 growth inh | SARS PLP yeast | NS1 inh | Pf growth 48h | Pf growth 96h
CCCCNC(=O)c1nc(-c2cnc(C)cn2)oc1-c1ccc(Cl)cc1 | 5.2% | . | . | . | .
CN1CCN(C(=O)c2cc(COc3c(F)cccc3F)on2)CC1c1ccccc1 (configuration not stated) | -11.4% | 0.1% | -2.0% | -0.5% | 4.15µM*
O=C(c1ccco1)N1CCN(CCCCOc2cccc3ccccc23)CC1 | 8.5% | 0.7% | -20.4% | ? | ?
COc1ccc([C@H]2C[C@@H](n3cc(COC(=O)c4ccccc4)nn3)[C@H](O)CN2Cc2cccs2)cc1 | -6.5% | . | . | . | .
COC(=O)c1sccc1NC(=S)N1CCCC(C)C1 (configuration not stated) | -29.3% | -14.4% | -49.2% | 11.7µM* | ?
COc1ccc(NC(=O)c2ccc(C(=O)c3ccccc3)o2)cc1 | -4.5% | 3.0% | -9.6% | 7.38µM* | 35.7%
Cc1ccc(NC(=O)N2CCCN(Cc3ccc(F)cc3)C2)cc1C | 3.6% | 2.1% | 1.5% | 13.1µM* | ?
Cc1ccc(NC(=O)N(Cc2ccc3c(c2)OCO3)Cc2cc3cc4c(cc3[nH]c2=O)OCCO4)cc1 | -10.4% | 0.4% | -18.5% | 1.31µM* | .
N=c1c(S(=O)(=O)c2ccc(Cl)cc2)cc2c(=O)n3ccccc3nc2n1C1CCCC1 | -15.0% | ? | 3.0% | ? | 60.9%
Cc1ccc(S(=O)(=O)Nc2cc(C(=O)NCCN(C)C)ccc2N2CCCCC2)cc1 | 13.1% | 21.5% | -9.6% | 9.28µM* | ?
O=C(CCl)N1CCN2C(=O)c3ccccc3C12c1ccc(Cl)cc1 (configuration not stated) | -18.7% | -0.3% | 2.9% | -4.0% | ?
Cc1ccc(C)c(OCCC(=O)Nc2cccc(S(=O)(=O)N3CCCCC3)c2)c1 | 26.3% | 5.1% | . | 11.7µM* | ?
CS(=O)(=O)Nc1ccc(-c2cc(/C=C3\SC(N)=NC3=O)c[nH]c2=O)cc1 | -5.4% | 1.3% | 7.4% | ? | ?
Cc1ccc2nc(-c3cccnc3)cc(C(=O)N3CCN(c4ccc([N+](=O)[O-])cc4)CC3)c2c1 | ? | -0.9% | 5.0% | 10.4µM* | -32.1%
CC1CCCCN1Cc1c(O)ccc2c(=O)c(-c3nc4ccccc4s3)coc12 (configuration not stated) | 3.1% | 0.1% | 3.0% | 2.08µM* | 10.4µM*
CCCN1CCCc2cc(CN(CCCN3CCOCC3)C(=O)Nc3ccc(OCC)cc3)ccc21 | -6.3% | 8.2% | 4.7% | . | 5.86µM*
CC(C)Cn1c(CN2CCN(C)C(CCO)C2)nc2ccccc21 (configuration not stated) | 0.8% | -6.4% | 2.2% | -2.1% | 9.28µM*
CCOC(=O)C1CCN(S(=O)(=O)c2ccc3c(c2)NC(=O)C(C)S3)CC1 (configuration not stated) | 2.9% | -4.0% | 5.7% | ? | 67.4%
CN1Cc2c(N3CCOCC3)nc(SCc3ccccc3)c(C#N)c2CC1(C)C | -2.9% | 18.0% | 3.3% | 0.0% | 5.6%
Cc1noc(C)c1CSCC(=O)Nc1cc(S(=O)(=O)N2CCCCC2)ccc1OC(C)C | 12.1% | -6.6% | . | 13.1µM* | ?
Cc1cc(C)n(CCC(=O)N2CCc3ccccc32)n1 | 2.8% | ? | 7.5% | 14.2% | 8.5%
Cc1ccc(S(=O)(=O)N2CCN(Cc3ccco3)CC2)c(C)c1 | 15.5% | 1.7% | -6.4% | ? | ?
Cc1ccc(S(=O)(=O)c2ccc(C)cc2)cc1 | -12.4% | 2.0% | 4.7% | . | 23.7%
Cc1ccc(Cl)c2sc(N3CCN(C(=O)c4ccco4)CC3)nc12 | -2.0% | -16.5% | . | ? | ?
CC/C(=N/Nc1ccccc1Cl)c1cnnc(-c2ccccc2)n1 | -15.7% | -4.5% | 2.9% | 2.33µM* | 1.04µM*
SMILES | RE007 growth inh | SARS PLP yeast | NS1 inh | Pf growth 48h | Pf growth 96h
O=C(COc1ccccc1[N+](=O)[O-])N/N=C/C=C/c1ccco1 | -4.7% | 1.9% | -2.1% | 78.2% | 131.7%
Cc1cc(NC(=O)C2CC(=O)N(c3cccc(C)c3C)C2)no1 (configuration not stated) | -13.2% | -1.4% | 3.0% | 21.0% | -13.0%
CCN(CC)CCN(Cc1cc2cc3c(cc2[nH]c1=O)OCO3)C(=S)NCC1CCCO1 (configuration not stated) | 4.3% | 0.8% | -4.2% | -10.9% | 14.7µM*
O=c1[nH]c(C2CCCN(S(=O)(=O)c3cccc(F)c3)C2)nc2c1nnn2Cc1ccccc1 (configuration not stated) | -3.1% | 2.7% | 25.5% | 7.38µM* | ?
COc1ccc(C2=CN(Cc3ccccc3)CCC2=O)cc1 | 4.3% | -8.6% | . | . | .
C[C@@H]1CN([C@@H](C)CO)C(=O)CCCn2nncc2CO[C@H]1CN(C)C(=O)Nc1ccccc1F | -6.2% | . | . | . | .
CSc1cccc(NC(=O)/C=C/c2ccccc2)c1 | ? | -13.6% | -35.8% | 118.6% | 10.4µM*
Cc1cc(C)c(C)c(S(=O)(=O)NCc2ccc(C(=O)NCC3CCCO3)cc2)c1C (configuration not stated) | 26.6% | -3.9% | -7.3% | -18.5% | ?
O=c1[nH]c(C2CCN(S(=O)(=O)c3cccc([N+](=O)[O-])c3)CC2)nc2c1nnn2Cc1ccccc1 | 4.6% | -1.0% | 7.8% | 8.28µM* | 43.3%
COc1ccc(C2=NN(C(=O)CCC(=O)O)C(c3ccc(OC)c(OC)c3)C2)cc1 (configuration not stated) | 17.8% | -0.5% | 26.9% | -0.6% | 11.7µM*
Cc1cccc(C)c1OCc1cc(C(=O)NCC2CC2)no1 | 9.6% | -6.8% | -8.4% | ? | 14.7µM*
CCn1c(=O)c(C(=O)CN2CCCc3ccccc32)c(N)n(Cc2ccccc2)c1=O | 5.0% | 0.2% | -14.9% | 9.28µM* | 11.7µM*
Cc1c(N)cc2c(c1N)C(C)(C)CC2(C)C | 0.8% | . | . | . | .
CC(=O)N1c2ccc(S(=O)(=O)N3CCC(C(=O)NCc4ccc(N(C)C)cc4)CC3)cc2CC1C (configuration not stated) | 5.6% | -0.3% | 3.8% | -18.9% | -16.8%
CCCCCCN(C(=O)CCCCCN1C(=O)NC(c2ccc(C(C)(C)C)cc2)C(C(=O)OCc2ccccc2)=C1C)C(C(=O)NCCCC)c1ccc(OCC(=O)OC)c(C(=O)OC)c1 (configuration not stated) | . | 0.4% | 8.91µM* | 2.08µM* | 2.08µM*
Cc1ccc2nc3c(c(N)c2c1)CCN3c1ccccc1 | -15.0% | -0.1% | -14.5% | ? | ?
CC(C)n1cnc2c(Nc3cccc(Cl)c3)nc(NCCCO)nc21 | -5.6% | -0.6% | 0.1% | ? | 14.7µM*
O=C(Nc1ccncc1)Nc1cc(Cl)ccc1Cl | -7.6% | 2.6% | 16.6% | ? | -0.7%
N#C/C(=C\c1c(Oc2ccccc2F)nc2ccccn2c1=O)C(=O)NC1CCS(=O)(=O)C1 (configuration not stated) | 11.9% | -0.4% | -16.0% | ? | 9.28µM*
CC(C)C[C@@]12C(=O)N(c3cccc(F)c3)C(=O)N1[C@H](c1ccc(Cl)cc1)[C@@H]1C(=O)N(C3CCCCC3)C(=O)[C@@H]12 | 1.9% | 4.1% | . | 2.94µM* | 4.65µM*
COc1cc(C(=O)Nc2sc3c(c2C(=O)NCc2ccco2)CCCC3)cc(OC)c1OC | 4.9% | 11.7% | 2.2% | . | 1.65µM*
Cc1cccc(NC(=O)CN(c2ccc(C(C)C)cc2)S(=O)(=O)c2c(C)nn(C)c2C)n1 | -9.3% | 0.6% | 0.0% | . | 2.94µM*
CCOC(=O)c1n[nH]n(-c2cc(Cl)cc(Cl)c2)c1=O | 0.6% | 0.7% | -0.4% | ? | 5.9%
CC(C)OC(=O)C1C2C=CC3(CN(C(C)c4ccc(Br)cc4)C(=O)C13)O2 (configuration not stated) | 12.4% | -3.6% | -11.2% | . | 10.4µM*
